Test results taken from PubChem BioAssay AID651642 (Sanford-Burnham Center for Chemical Genomics, 2012).
Activity calls are given as the source filed them.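 The calls were made as follows: active = average half-effect concentration of 10 µM or less in every one of the four cell panels; inactive = the rest.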

Test system: HL-1
Assay: cardiomyocyte survival under oxidative or metabolic stress – cell-based, panel, H9c2 and HL-1, H2O2, 2-deoxyglucose, ATP luminescence, SAR follow-up (AID 651642)
Settings: H9c2/HL-1 cardiomyocyte 2-deoxyglucose damage, mean of runs, with 2-deoxyglucose

Compound | outcome
COc1cc(-c2cc(C(=O)Nc3cccc(C#N)c3)c3ccccc3n2)cc(OC)c1OC | inactive
COc1ccc2c(c1OC)C(=O)N1c3ccccc3C(=O)N(Cc3cccc(Br)c3)C21 (configuration not stated) | active
COc1ccc2c(c1OC)C(=O)N1c3ccccc3C(=O)N(Cc3ccccc3Br)C21 (configuration not stated) | inactive
COc1cc(-c2cc(C(=O)Nc3cccc(C(=O)NC4CC4)c3)c3ccccc3n2)cc(OC)c1OC | active
COc1cc(-c2cc(C(=O)Nc3cccc(C(C)=O)c3)c3cc(F)ccc3n2)cc(OC)c1OC | inactive
COc1ccc2c(c1OC)C(=O)N1c3ccccc3C(=O)N(Cc3cccc(F)c3)C21 (configuration not stated) | active
COc1ccccc1CN1C(=O)c2ccccc2N2C(=O)c3c(ccc(OC)c3OC)C12 (configuration not stated) | active
COc1ccc2c(c1OC)C(=O)N1c3ccccc3C(=O)N(Cc3cccc(C)c3)C21 (configuration not stated) | inactive
COc1ccc2c(c1OC)C(=O)N1c3ccccc3C(=O)N(Cc3ccccc3C)C21 (configuration not stated) | active
COc1cc(-c2cc(C(=O)NCC(=O)Nc3cccc(C(C)=O)c3)c3cccc(Cl)c3n2)cc(OC)c1OC | active
CCOC(=O)c1cccc(NC(=O)CNC(=O)c2cc(-c3cc(OC)c(OC)c(OC)c3)nc3c(Cl)cccc23)c1 | inactive
CCOC(=O)c1cccc(NC(=O)c2cc(-c3cc(OC)c(OC)c(OC)c3)nc3ccc(Br)cc23)c1 | inactive
COc1ccc2c(c1OC)C(=O)N1c3ccccc3C(=O)N(Cc3cccc(Cl)c3Cl)C21 (configuration not stated) | active
COc1ccc2c(c1OC)C(=O)N1c3ccccc3C(=O)N(Cc3ccccc3F)C21 (configuration not stated) | active
COc1cc(-c2cc(C(=O)Nc3cccc(C(C)=O)c3)c3ccc(Cl)cc3n2)cc(OC)c1OC | inactive
COc1ccc2c(c1OC)C(=O)N1c3ccccc3C(=O)N(Cc3ccc(C)cc3C)C21 (configuration not stated) | inactive

Compound | outcome
COc1cc(-c2cc(C(=O)Nc3cccc(C(=O)NCc4ccccc4)c3)c3ccccc3n2)cc(OC)c1OC | active
CCOC(=O)c1cccc(NC(=O)c2cc(-c3cc(OC)c(OC)c(OC)c3)nc3ccccc23)c1 | inactive
CCNC(=O)c1cccc(NC(=O)c2cc(-c3cc(OC)c(OC)c(OC)c3)nc3ccccc23)c1 | active
COc1ccc2c(c1OC)C(=O)N1c3ccccc3C(=O)N(Cc3ccncc3)C21 (configuration not stated) | inactive
CCOC(=O)c1ccccc1NC(=O)c1cc(-c2cc(OC)c(OC)c(OC)c2)nc2ccccc12 | inactive
CCOC(=O)c1cccc(NC(=O)c2cc(-c3cc(OC)c(OC)c(OC)c3)nc3ccc(C)cc23)c1 | inactive
COc1cc(-c2cc(C(=O)Nc3cccc(C(C)=O)c3)c3cc(C)ccc3n2)cc(OC)c1OC | inactive
COc1cc(-c2cc(C(=O)NCC(=O)Nc3ccc(C(C)=O)cc3)c3cc(F)ccc3n2)cc(OC)c1OC | inactive
COc1cc(-c2cc(C(=O)Nc3cccc(-c4nn[nH]n4)c3)c3ccccc3n2)cc(OC)c1OC | inactive
COc1ccc2nc(-c3cc(OC)c(OC)c(OC)c3)cc(C(=O)NCC(=O)Nc3cccc(C(C)=O)c3)c2c1 | active
COc1ccc2nc(-c3cc(OC)c(OC)c(OC)c3)cc(C(=O)Nc3cccc(C(C)=O)c3)c2c1 | inactive
CCOC(=O)c1cccc(NC(=O)CNC(=O)c2cc(-c3cc(OC)c(OC)c(OC)c3)nc3ccc(OC)cc23)c1 | active
COc1cc(-c2cc(C(=O)Nc3cccc(C(=O)N(C)C)c3)c3ccccc3n2)cc(OC)c1OC | inactive
CCOC(=O)c1cccc(NC(=O)CNC(=O)c2cc(-c3cc(OC)c(OC)c(OC)c3)nc3ccccc23)c1 | inactive
COc1cc(-c2cc(C(=O)NCC(=O)Nc3cccc(C(C)=O)c3)c3cc(C)ccc3n2)cc(OC)c1OC | inactive
CCOC(=O)c1cccc(NC(=O)c2cc(-c3cc(OC)c(OC)c(OC)c3)nc3c(Cl)cccc23)c1 | inactive
